Records with an inconclusive call do not appear. Calls of active or inactive are those of the source. Rule for the calls, unless noted: active = hit-call score of the fitted dose curve at least 0.9, where 1 is the maximum; inactive = score below 0.9.
Columns and labels:
[1] = target: Glucocorticoid receptor (Homo sapiens) (UniProt P04150); test: ATG_GR_TRANS: Attagene TRANS-FACTORIAL HepG2 Assay for human Glucocorticoid Receptor (GR) (AID 2282978; active = hit-call score of the fitted dose curve at least 0.9, where 1 is the maximum;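 note: activators score as hits since higher reporter transcript over DMSO is fitted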); conditions: HepG2 Attagene TRANS GR reporter, mRNA transcription
How it was run: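 HepG2 cells transiently transfected with multiplexed reporter units in which chimeric NR-GAL4 proteins drive GAL4-UAS reporters; 24 h compound exposure. Reporter mRNA measured by RT-PCR, 6-FAM labelling, HpaI digestion and capillary electrophoresis; gain-of-signal fitted versus DMSO.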

[2] = target: Oxysterols receptor LXR-beta (Homo sapiens) (UniProt P55055); test: ATG_LXRb_TRANS: Attagene TRANS-FACTORIAL HepG2 Assay for human Liver X Receptor beta (LXRb) (AID 2282981; active = hit-call score of the fitted dose curve at least 0.9, where 1 is the maximum); conditions: HepG2 Attagene TRANS GAL4-LXRb reporter, mRNA
Sequence of Oxysterols receptor LXR-beta (Homo sapiens) (P55055 whole entry, looked up, the tested form may be a part): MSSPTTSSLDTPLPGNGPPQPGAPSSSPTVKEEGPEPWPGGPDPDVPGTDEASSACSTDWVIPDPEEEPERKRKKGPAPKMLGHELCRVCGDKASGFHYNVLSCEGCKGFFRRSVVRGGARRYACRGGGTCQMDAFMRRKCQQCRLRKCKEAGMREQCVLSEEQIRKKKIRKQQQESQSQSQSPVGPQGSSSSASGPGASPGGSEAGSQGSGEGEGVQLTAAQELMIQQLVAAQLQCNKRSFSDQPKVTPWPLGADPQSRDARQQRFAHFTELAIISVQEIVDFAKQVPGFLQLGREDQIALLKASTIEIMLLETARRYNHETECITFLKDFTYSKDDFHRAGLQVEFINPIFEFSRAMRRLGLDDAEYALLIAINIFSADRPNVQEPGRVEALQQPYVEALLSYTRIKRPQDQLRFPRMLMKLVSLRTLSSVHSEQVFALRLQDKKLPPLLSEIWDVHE
How it was run: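 After 24 h chemical treatment of transfected HepG2 cells carrying exogenous NR-Gal4 chimeras, reporter mRNA was quantified by fluorescent RT-PCR and capillary electrophoresis; activity taken as increase over DMSO controls.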

[3] = target: Transcriptional activator Myb (Homo sapiens) (UniProt P10242); test: ATG_Myb_CIS: Attagene CIS-FACTORIAL HepG2 Assay for human Myeloblastosis (Myb) Proto-Oncogene Transcription Factor (AID 2282986); conditions: HepG2 Attagene CIS-FACTORIAL Myb reporter transcription; actives raise or lower the signal
Sequence of Transcriptional activator Myb (Homo sapiens) (P10242 whole entry, looked up): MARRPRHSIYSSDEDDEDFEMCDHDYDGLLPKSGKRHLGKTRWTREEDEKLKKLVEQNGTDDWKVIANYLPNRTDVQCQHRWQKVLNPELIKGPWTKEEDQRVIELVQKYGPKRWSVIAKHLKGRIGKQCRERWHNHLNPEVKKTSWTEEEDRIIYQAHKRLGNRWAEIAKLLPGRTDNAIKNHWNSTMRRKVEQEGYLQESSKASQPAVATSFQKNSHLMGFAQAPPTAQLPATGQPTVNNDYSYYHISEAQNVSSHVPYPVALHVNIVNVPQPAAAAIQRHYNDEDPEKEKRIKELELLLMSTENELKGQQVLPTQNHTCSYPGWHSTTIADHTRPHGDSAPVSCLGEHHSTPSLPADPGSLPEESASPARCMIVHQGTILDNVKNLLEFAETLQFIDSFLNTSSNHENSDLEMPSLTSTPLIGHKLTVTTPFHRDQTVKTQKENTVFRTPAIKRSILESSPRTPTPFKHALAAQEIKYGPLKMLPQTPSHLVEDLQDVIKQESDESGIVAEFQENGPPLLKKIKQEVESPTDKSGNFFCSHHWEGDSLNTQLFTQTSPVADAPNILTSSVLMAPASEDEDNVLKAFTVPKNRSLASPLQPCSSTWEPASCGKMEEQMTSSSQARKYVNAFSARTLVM
How it was run: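 HepG2 cells were transiently transfected with cis-regulated multiple reporter transcription units reflecting endogenous Myb activity, then exposed to compound for 24 hours. Reporter mRNA was measured by RT-PCR with capillary electrophoresis; bidirectional fitting versus DMSO baseline.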

[4] = target: Nuclear respiratory factor 1 (Homo sapiens) (UniProt Q16656); test: ATG_NRF1_CIS: Attagene CIS-FACTORIAL HepG2 Assay for human Nuclear Respiratory Factor 1 (NRF1) Orphan Gene (AID 2282987); conditions: HepG2 NRF1 cis-element reporter, Attagene multiplex; actives raise or lower the signal
Sequence of Nuclear respiratory factor 1 (Homo sapiens) (Q16656 whole entry, looked up): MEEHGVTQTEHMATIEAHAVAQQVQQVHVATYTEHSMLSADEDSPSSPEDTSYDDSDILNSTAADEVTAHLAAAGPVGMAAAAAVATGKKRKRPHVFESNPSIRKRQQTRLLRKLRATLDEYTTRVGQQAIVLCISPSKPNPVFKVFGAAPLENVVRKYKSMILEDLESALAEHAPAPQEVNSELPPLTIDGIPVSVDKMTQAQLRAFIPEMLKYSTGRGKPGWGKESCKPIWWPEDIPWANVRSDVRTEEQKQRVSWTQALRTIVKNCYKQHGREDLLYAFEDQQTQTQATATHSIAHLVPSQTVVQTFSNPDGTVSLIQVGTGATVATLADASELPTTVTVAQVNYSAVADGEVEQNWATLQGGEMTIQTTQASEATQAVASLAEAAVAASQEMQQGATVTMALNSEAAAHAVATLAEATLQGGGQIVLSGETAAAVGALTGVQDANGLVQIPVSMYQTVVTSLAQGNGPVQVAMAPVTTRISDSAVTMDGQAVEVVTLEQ
How it was run: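 HepG2 cells transiently transfected with multiple reporter transcription units under cis-regulatory promoter control, so endogenous transcription-factor activity is read. After 24 h compound exposure, reporter mRNA quantified by RT-PCR, fluorescent labelling, HpaI digestion and capillary electrophoresis; bidirectional fitting versus DMSO.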

[5] = ATG_NFI_CIS: Attagene CIS-FACTORIAL HepG2 Assay for human Nuclear Factor I (NFI) (AID 2282989); conditions: HepG2 cis-regulatory reporter, NFI response element transcription; actives raise or lower the signal
How it was run: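 Reporter transcripts were measured by RT-PCR with fluorescent primer extension and capillary electrophoresis 24 h post-treatment. HepG2 cells carried transiently transfected cis-regulated reporter constructs reporting endogenous factor activity; gain or loss fitted against DMSO baseline.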

[6] = target: Myc proto-oncogene protein (Homo sapiens) (UniProt P01106); test: ATG_Myc_CIS: Attagene CIS-FACTORIAL HepG2 Assay for human Myelocytomatosis (Myc) Proto-Oncogene Transcription Factor (AID 2282990); conditions: HepG2, Attagene cis-reporter transcription factor activity; actives raise or lower the signal
Sequence of Myc proto-oncogene protein (Homo sapiens) (P01106 whole entry, looked up, the tested form may be a part): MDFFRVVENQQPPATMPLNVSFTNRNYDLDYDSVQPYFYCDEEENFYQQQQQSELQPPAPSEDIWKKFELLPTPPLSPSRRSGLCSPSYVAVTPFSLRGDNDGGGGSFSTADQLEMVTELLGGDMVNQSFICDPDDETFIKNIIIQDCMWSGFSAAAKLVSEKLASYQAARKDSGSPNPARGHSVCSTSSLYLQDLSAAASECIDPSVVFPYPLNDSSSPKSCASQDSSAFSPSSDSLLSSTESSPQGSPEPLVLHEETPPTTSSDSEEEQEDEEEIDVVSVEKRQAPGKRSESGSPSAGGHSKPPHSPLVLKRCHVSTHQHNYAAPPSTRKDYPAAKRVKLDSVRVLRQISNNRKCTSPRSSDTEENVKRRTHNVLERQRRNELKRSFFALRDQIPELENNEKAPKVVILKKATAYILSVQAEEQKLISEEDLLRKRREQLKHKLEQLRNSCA
How it was run: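 After 24 h chemical treatment of HepG2 cells carrying multiplexed cis-regulated reporter constructs, reporter transcripts quantified by RT-PCR and capillary electrophoresis of fluorescent fragments. Gain or loss fitted against DMSO baseline.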

[7] = ATG_NF_kB_CIS: Attagene CIS-FACTORIAL HepG2 Assay for human Nuclear Factor Kappa B (NF-kB) (AID 2282991); conditions: HepG2 Attagene cis-factorial NF-kB reporter mRNA; actives raise or lower the signal
How it was run: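 HepG2 cells transiently transfected with multiplexed cis-element reporter units measuring endogenous transcription factor activity; reporter mRNA read 24 h after dosing by RT-PCR, fluorescent labelling, HpaI digestion and capillary electrophoresis. Bidirectional fit against DMSO baseline.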

[8] = ATG_NRF2_ARE_CIS: Attagene CIS-FACTORIAL HepG2 Assay for human Nuclear Factor Erythroid 2 Related Factor 2 (NFR2) response to Antioxidant Response Elements (ARE) (AID 2282992); conditions: HepG2 Attagene ARE/NRF2 reporter, transcription factor activity; actives raise or lower the signal;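 for AC50: reporter mRNA level measured by RT-PCR and capillary electrophoresis fluorescence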
How it was run: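 Fluorescence intensity of reporter-specific cDNA fragments, separated by capillary electrophoresis, reflects mRNA induction in transfected HepG2 cells at 24 h. Activity is fitted bidirectionally, DMSO serving as baseline.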

[9] = target: Bile acid receptor (Homo sapiens) (UniProt Q96RI1); test: ATG_FXR_TRANS: Attagene TRANS-FACTORIAL HepG2 Assay for Farnesoid X Receptor (FXR) (AID 2282979; active = hit-call score of the fitted dose curve at least 0.9, where 1 is the maximum;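 note: hits raise reporter mRNA above DMSO so AC50 marks FXR activation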); conditions: HepG2 Attagene TRANS FXR-GAL4 reporter transcription
Sequence of Bile acid receptor (Homo sapiens) (Q96RI1 whole entry, looked up, the tested form may be a part): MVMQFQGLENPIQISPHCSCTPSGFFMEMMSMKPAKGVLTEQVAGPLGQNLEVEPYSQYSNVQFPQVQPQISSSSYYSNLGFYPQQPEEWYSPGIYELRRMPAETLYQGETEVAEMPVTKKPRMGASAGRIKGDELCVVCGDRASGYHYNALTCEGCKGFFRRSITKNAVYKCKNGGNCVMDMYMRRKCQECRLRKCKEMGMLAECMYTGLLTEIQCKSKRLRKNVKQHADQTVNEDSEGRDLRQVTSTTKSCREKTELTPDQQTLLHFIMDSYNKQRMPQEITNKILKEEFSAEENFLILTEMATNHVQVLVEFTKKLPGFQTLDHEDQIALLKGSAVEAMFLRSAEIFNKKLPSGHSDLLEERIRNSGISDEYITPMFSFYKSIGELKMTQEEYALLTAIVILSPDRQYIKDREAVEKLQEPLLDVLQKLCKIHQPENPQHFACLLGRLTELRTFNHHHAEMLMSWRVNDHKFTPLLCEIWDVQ
How it was run: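 After 24 h chemical treatment of transfected HepG2 cells, GAL4-UAS reporter transcripts driven by an exogenous FXR-GAL4 fusion were measured by RT-PCR and capillary electrophoresis. Increases over DMSO were fitted.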

[10] = target: Hepatocyte nuclear factor 4-alpha (Homo sapiens) (UniProt P41235); test: ATG_HNF4a_TRANS: Attagene TRANS-FACTORIAL HepG2 Assay for human Hepatocyte Nuclear Factor 4 alpha (HNF4a) (AID 2282982; active = hit-call score of the fitted dose curve at least 0.9, where 1 is the maximum); conditions: HepG2 HNF4a transactivation reporter, mRNA readout
Sequence of Hepatocyte nuclear factor 4-alpha (Homo sapiens) (P41235 whole entry, looked up, the tested form may be a part): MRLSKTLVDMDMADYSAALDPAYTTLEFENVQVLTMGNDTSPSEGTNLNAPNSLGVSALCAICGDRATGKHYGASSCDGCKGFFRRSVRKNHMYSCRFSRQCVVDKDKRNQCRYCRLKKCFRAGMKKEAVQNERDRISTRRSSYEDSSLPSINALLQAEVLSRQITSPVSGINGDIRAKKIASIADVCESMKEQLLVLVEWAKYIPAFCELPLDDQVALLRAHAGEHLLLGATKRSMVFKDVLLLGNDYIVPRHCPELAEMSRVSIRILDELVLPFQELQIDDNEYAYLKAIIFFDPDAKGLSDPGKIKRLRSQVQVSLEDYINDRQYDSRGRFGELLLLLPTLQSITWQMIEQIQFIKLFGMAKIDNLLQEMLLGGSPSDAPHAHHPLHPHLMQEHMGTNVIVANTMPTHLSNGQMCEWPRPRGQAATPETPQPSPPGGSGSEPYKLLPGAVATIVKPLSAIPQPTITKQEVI
How it was run: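 Activity of an exogenous HNF4a–Gal4 fusion scored as induced GAL4-UAS reporter transcripts after 24 h chemical exposure of transfected human HepG2 cells. Read-out via RT-PCR with 6-FAM labelling and capillary electrophoresis; rise over DMSO baseline.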

[11] = ATG_M_06_TRANS: Attagene TRANS-FACTORIAL HepG2 Assay for M06 Transcription Factor (Internal Marker) (AID 2282983; active = hit-call score of the fitted dose curve at least 0.9, where 1 is the maximum); conditions: HepG2 Attagene TRANS M06 internal marker reporter
How it was run: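 Multi-reporter-transfected HepG2, 24 h treatment; reporter transcripts quantified via RT-PCR, primer-extension labelling and CE. DMSO-normalized gain-of-signal fit.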

[12] = ATG_M_32_TRANS: Attagene TRANS-FACTORIAL HepG2 Assay for M32 Transcription Factor (Internal Marker) (AID 2282984; active = hit-call score of the fitted dose curve at least 0.9, where 1 is the maximum;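 note: transcript level of a background control reporter unit measured by RT-PCR and capillary electrophoresis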); conditions: HepG2 Attagene TRANS M32 internal marker reporter
How it was run: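 Internal background reporter in transfected HepG2: after 24 h chemical exposure, RNA reverse-transcribed, reporter cDNA amplified, fluorescently labelled and HpaI-cut, then sized by capillary electrophoresis. Gain of signal fitted against DMSO control.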

[13] = target: Nuclear receptor subfamily 4 group A member 2 (Homo sapiens) (UniProt P43354); test: ATG_NURR1_TRANS: Attagene TRANS-FACTORIAL HepG2 Assay for human Nuclear Receptor Related Protein 1 (NURR1) (AID 2282985; active = hit-call score of the fitted dose curve at least 0.9, where 1 is the maximum); conditions: HepG2 Attagene TRANS reporter, mRNA readout
Sequence of Nuclear receptor subfamily 4 group A member 2 (Homo sapiens) (P43354 whole entry, looked up, the tested form may be a part): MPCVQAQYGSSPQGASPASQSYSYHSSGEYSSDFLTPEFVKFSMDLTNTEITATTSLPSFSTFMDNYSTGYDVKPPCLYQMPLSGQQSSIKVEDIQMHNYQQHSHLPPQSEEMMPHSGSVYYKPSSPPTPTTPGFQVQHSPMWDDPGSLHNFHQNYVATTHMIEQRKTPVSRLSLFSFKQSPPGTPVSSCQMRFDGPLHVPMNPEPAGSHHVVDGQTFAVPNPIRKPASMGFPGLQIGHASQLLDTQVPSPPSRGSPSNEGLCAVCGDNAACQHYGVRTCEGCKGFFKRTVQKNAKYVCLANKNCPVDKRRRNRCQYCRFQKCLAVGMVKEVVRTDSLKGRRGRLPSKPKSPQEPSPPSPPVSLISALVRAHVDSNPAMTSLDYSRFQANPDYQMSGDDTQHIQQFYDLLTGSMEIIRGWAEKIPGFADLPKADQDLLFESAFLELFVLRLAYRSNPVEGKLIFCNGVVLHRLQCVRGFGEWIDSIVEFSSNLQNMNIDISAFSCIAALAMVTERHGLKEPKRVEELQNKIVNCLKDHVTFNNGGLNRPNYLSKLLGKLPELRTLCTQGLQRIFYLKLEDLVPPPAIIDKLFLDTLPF
How it was run: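 Reporter transcript induction, measured by RT-PCR with fluorescent labelling, HpaI digestion and capillary electrophoresis, after 24 hr dosing of human HepG2 cells transiently expressing an exogenous NR-Gal4 fusion with GAL4-UAS-driven reporters; DMSO as baseline.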

[14] = ATG_Oct_MLP_CIS: Attagene CIS-FACTORIAL HepG2 Assay for human Octamer-Binding Transcription Factor (Oct) (AID 2282993); conditions: HepG2 Attagene cis-factorial Oct reporter, mRNA; actives raise or lower the signal
How it was run: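 Readout is reporter transcript level from RT-PCR with fluorescent primer extension and capillary electrophoresis, fitted in both directions against DMSO. Transfected HepG2 reporter units report endogenous factor activity after 24 h dosing.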

[15] = target: Cellular tumor antigen p53 (Homo sapiens) (UniProt P04637); test: ATG_p53_CIS: Attagene CIS-FACTORIAL HepG2 Assay for human p53 Transcription Factor (AID 2282994); conditions: HepG2 p53 cis-element reporter, Attagene mRNA; actives raise or lower the signal
Sequence of Cellular tumor antigen p53 (Homo sapiens) (P04637 whole entry, looked up): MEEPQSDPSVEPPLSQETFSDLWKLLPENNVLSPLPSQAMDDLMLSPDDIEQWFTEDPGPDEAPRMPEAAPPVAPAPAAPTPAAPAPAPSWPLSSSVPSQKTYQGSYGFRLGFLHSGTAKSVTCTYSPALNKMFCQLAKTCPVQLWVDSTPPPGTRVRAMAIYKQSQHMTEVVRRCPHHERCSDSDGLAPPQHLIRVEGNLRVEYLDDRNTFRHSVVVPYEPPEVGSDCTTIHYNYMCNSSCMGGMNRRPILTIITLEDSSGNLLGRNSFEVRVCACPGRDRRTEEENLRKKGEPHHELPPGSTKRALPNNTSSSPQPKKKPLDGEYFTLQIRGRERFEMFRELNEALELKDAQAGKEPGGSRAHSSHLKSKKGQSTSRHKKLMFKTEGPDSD
How it was run: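 Transiently transfected HepG2 (multiple cis reporter transcription units); exposure 24 h; reporter RNA via RT-PCR, 6-FAM extension, 2 h HpaI digest at 37 C, CE detection; DMSO baseline.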

[16] = target: Oxysterols receptor LXR-alpha (Homo sapiens) (UniProt Q13133); test: ATG_LXRa_TRANS: Attagene TRANS-FACTORIAL HepG2 Assay for human Liver X Receptor alpha (LXRa) (AID 2282980; active = hit-call score of the fitted dose curve at least 0.9, where 1 is the maximum); conditions: HepG2 Attagene TRANS reporter, LXRa transactivation
Sequence of Oxysterols receptor LXR-alpha (Homo sapiens) (Q13133 whole entry, looked up, the tested form may be a part): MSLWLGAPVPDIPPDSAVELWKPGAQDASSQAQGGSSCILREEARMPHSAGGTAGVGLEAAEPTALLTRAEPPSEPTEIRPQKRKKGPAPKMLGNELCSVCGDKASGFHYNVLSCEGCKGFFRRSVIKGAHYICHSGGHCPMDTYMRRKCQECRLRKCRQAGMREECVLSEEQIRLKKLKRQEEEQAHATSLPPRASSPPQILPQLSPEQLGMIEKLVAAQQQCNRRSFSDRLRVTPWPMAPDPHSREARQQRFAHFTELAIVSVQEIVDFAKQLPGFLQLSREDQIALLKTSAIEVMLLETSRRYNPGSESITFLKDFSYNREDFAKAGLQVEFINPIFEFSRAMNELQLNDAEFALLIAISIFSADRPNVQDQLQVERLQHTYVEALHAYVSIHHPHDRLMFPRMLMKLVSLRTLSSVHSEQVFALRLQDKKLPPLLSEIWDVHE
How it was run: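 In this multiplexed TRANS system, compounds act on HepG2 cells carrying GAL4-UAS reporter units and a receptor-GAL4 fusion for 24 h. Induced reporter RNA is amplified, fluorescently labelled and sized by capillary electrophoresis, with DMSO as baseline.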

[17] = BSK_3C_TissueFactor: BioMAP Diversity Plus: 3C Assay for Tissue Factor Biomarker Activity (AID 2282997); conditions: BioMAP 3C HUVEC, tissue factor biomarker readout; actives raise or lower the signal
How it was run: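 In this endothelial system, HUVEC are treated for 24 h and Tissue Factor is assessed by ELISA, normalised to DMSO.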

[18] = BSK_3C_uPAR: BioMAP Diversity Plus: 3C Assay for Urokinase-type plasminogen activator receptor (uPAR) Biomarker Activity (AID 2282998); conditions: BioMAP 3C HUVEC, uPAR biomarker ELISA; actives raise or lower the signal
How it was run: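 Cell-surface uPAR on HUVEC (3C system) read by ELISA at 24 h post-treatment, with DMSO as baseline and fitting in both directions. Parallel cultures stained with SRB to flag overt cytotoxicity.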

[19] = BSK_3C_VCAM1: BioMAP Diversity Plus: 3C Assay for Vascular cell adhesion molecule 1 (VCAM1) Biomarker Activity (AID 2282999); conditions: BioMAP 3C HUVEC, VCAM1 ELISA, cytokine-stimulated; actives raise or lower the signal
How it was run: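 Activity fitted in both directions relative to DMSO, with ELISA measurement of the surface marker on primary HUVEC (3C) at 24 h post-treatment; parallel SRB staining (0.1% SRB, TCA-fixed, 560 nm) flagged overt cytotoxicity.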

[20] = BSK_4H_Eotaxin3: BioMAP Diversity Plus: 4H Assay for Eotaxin 3 Biomarker Activity (AID 2283000); conditions: primary human endothelial cells (HUVEC); actives raise or lower the signal;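 note: CCL26 protein level quantified by ELISA in parallel with SRB cytotoxicity check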
How it was run: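 ELISA quantitation of CCL26 (Eotaxin-3) protein from chemically dosed human vascular endothelial cells at 24 h; increases and decreases both scored relative to DMSO-treated baseline.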

Measured: AC50

CC(c1cc2ccccc2s1)N(O)C(N)=O (stereo unspecified)
inactive: [2] | [3] | [4] | [5] | [6] | [7] | [8]
active: [1] 100 µM

CCCCCCCCCCCCCC(=O)O
inactive: [9] | [10] | [11] | [12] | [13] | [3] | [5] | [6] | [14] | [15]
active: [8] 65.5 µM

O=C(O)c1snc(Cl)c1Cl
inactive: [16] | [2] | [10] | [11] | [12] | [3] | [5] | [6] | [15]
active: [7] 100 µM | [8] 27.4 µM | [14] 155 µM

Cc1ccc(Nc2ccc(O)c3c2C(=O)c2ccccc2C3=O)cc1
active: [8] 5.13 µM | [17] 1.13 µM
not listed: [1] | [7] | [10] | [11] | [13]
inactive: all other assays above

CCCCO
inactive: [9] | [10] | [12] | [3] | [4] | [5] | [6] | [8] | [14]

CCCOCC(C)O (stereo unspecified)
inactive: [16] | [2] | [10] | [11] | [3] | [4] | [5] | [6] | [8] | [14]

CCCC/C=C\CCCCCCCCCC=O
inactive: [9] | [12] | [3] | [4] | [5] | [6] | [7] | [8] | [14] | [15]

Cc1ccc(C=O)cc1
inactive: [9] | [2] | [13] | [3] | [4] | [5] | [6] | [7] | [8] | [15]

CCCC[n+]1ccccc1
inactive: [16] | [2] | [10] | [12] | [13] | [3] | [4] | [5] | [6] | [8]

CC(=O)[C@H]1CC[C@H]2[C@@H]3CC=C4C[C@@H](O)CC[C@]4(C)[C@H]3CC[C@]12C
active: [8] 16.5 µM
not listed: [1] | [2] | [7] | [16]
inactive: all other assays above

From PubChem BioAssay (EPA / NIEHS)
